Source: PubChem BioAssay AID1159580 (chemical genetic matrix, 2015)
In all, about 5,500 compounds went through this assay and about 2,000 (36%) were called active. About 18% were inconclusive and are not listed. Cut-off read from the data, not from the text of the source: active = normalized growth mostly below about 0.91 (no sharp cut-off); inconclusive = no clear call, values can overlap the other calls; inactive = mostly above about 0.92. Some of the results follow.

Assay: chemical genetic growth profiling, strain panel (AID 1159580);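 note: tested at 20 µM; growth read once vehicle control cultures reached saturation at 30 °C; 1 = growth at the plate median or of vehicle wells; lower values mean less growth of the strain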
Settings: S. cerevisiae deletion strains, growth OD

Measured: normalized growth

CC12CCC(=O)C=C1CCc1ccccc12 (configuration not stated)
inactive: locus YAL021C, strain ccr4, active compounds read low 0.992 | locus YAL026C, strain drs2, active compounds read low 0.985 | locus YAL030W, strain snc1, active compounds read low 0.984 | locus YBL061C, strain skt5, active compounds read low 0.981 | locus YBR009C, strain hhf1, active compounds read low 0.985 | locus YBR023C, strain chs3, active compounds read low 0.979 | locus YBR171W, strain sec66, active compounds read low 0.972 | locus YBR231C, strain swc5, active compounds read low 0.985 | locus YBR279W, strain paf1, active compounds read low 0.985 | locus YCL011C, strain gbp2, active compounds read low 0.997 | locus YCL016C, strain dcc1, active compounds read low 0.978 | locus YCL061C, strain MRC1, active compounds read low 0.977 | locus YCL069W, strain vba3, active compounds read low 0.986 | locus YCR088W, strain abp1, active compounds read low 0.966 | locus YDL005C, strain med2, active compounds read low 0.985 | locus YDL040C, strain nat1, active compounds read low 0.967 | locus YDR001C, strain nth1, active compounds read low 0.967 | locus YDR069C, strain doa4, active compounds read low 0.984 | locus YDR137W, strain rgp1, active compounds read low 1.05 | locus YDR159W, strain sac3, active compounds read low 0.955 | locus YDR195W, strain ref2 0.947 | locus YDR297W, strain sur2, active compounds read low 0.978 | locus YDR334W, strain swr1, active compounds read low 0.959 | locus YDR335W, strain msn5, active compounds read low 0.978 | locus YDR392W, strain spt3, active compounds read low 0.825 | locus YEL003W, strain gim4, active compounds read low 0.981 | locus YEL037C, strain rad23, active compounds read low 0.972 | locus YEL061C, strain CIN8 (second series), active compounds read low 0.966 | locus YER015W, strain faa2, active compounds read low 0.986 | locus YER016W, strain bim1, active compounds read low 0.972 | locus YER111C, strain swi4, active compounds read low 0.972 | locus YFR010W, strain ubp6, active compounds read low 0.99 | locus YGL167C, strain pmr1, active compounds read low 0.97 | locus YGL173C, strain kem1, active compounds read low 0.985 | locus YGL227W, strain vid30, active compounds read low 0.979 | locus YGL240W, strain doc1, active compounds read low 0.925 | locus YGL253W, strain hxk2, active compounds read low 0.98 | locus YHR013C, strain ard1, active compounds read low 0.941 | locus YHR027C, strain rpn1, active compounds read low 0.994 | locus YHR142W, strain chs7, active compounds read low 0.978 | locus YJL092W, strain hpr5, active compounds read low 0.974 | locus YJL095W, strain BCK1 (second series), active compounds read low 0.994 | locus YJL115W, strain asf1, active compounds read low 0.977 | locus YJL129C, strain trk1, active compounds read low 0.964 | locus YJL154C, strain vps35, active compounds read low 0.972 | locus YJL164C, strain tpk1, active compounds read low 0.984 | locus YJL166W, strain qcr8, active compounds read low 0.977 | locus YJL187C, strain SWE1, active compounds read low 0.982 | locus YKL160W, strain elf1, active compounds read low 1 | locus YKR026C, strain gcn3, active compounds read low 0.951 | locus YKR091W, strain srl3, active compounds read low 0.971 | locus YLL001W, strain dnm1, active compounds read low 0.968 | locus YLL026W, active compounds read low 0.979 | locus YLL041C, strain sdh2, active compounds read low 0.973 | locus YLR027C, strain aat2, active compounds read low 0.99 | locus YLR221C, strain rsa3, active compounds read low 1.01 | locus YLR258W, strain gsy2, active compounds read low 0.992 | locus YLR262C, strain YPT6 (second series), active compounds read low 1.07 | locus YLR320W, strain mms22, active compounds read low 0.973 | locus YLR342W, strain FKS1, active compounds read low 0.977 | locus YLR370C, strain arc18, active compounds read low 0.984 | locus YLR384C, strain iki3, active compounds read low 0.972 | locus YML120C, strain ndi1, active compounds read low 0.984 | locus YMR058W, strain fet3, active compounds read low 0.982 | locus YMR125W, strain sto1, active compounds read low 0.969 | locus YMR129W, active compounds read low 0.983 | locus YMR205C, strain PFK2, active compounds read low 0.985 | locus YMR231W, strain pep5, active compounds read low 0.977 | locus YNL071W, strain lat1, active compounds read low 0.978 | locus YNL209W, strain ssb2, active compounds read low 0.989 | locus YNL248C, strain rpa49, active compounds read low 0.951 | locus YNL322C, strain KRE1 (second series), active compounds read low 0.962 | locus YNR049C, strain mso1, active compounds read low 0.98 | locus YOR001W, strain rrp6, active compounds read low 0.994 | locus YOR070C, strain gyp1, active compounds read low 0.992 | locus YOR080W, strain dia2, active compounds read low 0.974 | locus YOR083W, strain WHI5, active compounds read low 1 | locus YOR106W, strain vam3, active compounds read low 1 | locus YOR265W, strain rbl2, active compounds read low 0.984 | locus YOR270C, strain vph1, active compounds read low 0.931 | locus YOR290C, strain snf2, active compounds read low 0.933 | locus YPL051W, strain arl3, active compounds read low 0.994 | locus YPL078C, strain atp4, active compounds read low 0.977 | locus YPL106C, strain sse1, active compounds read low 0.973 | locus YPL240C, strain hsp82, active compounds read low 0.985
active: locus YER155C, strain BEM2 (second series), active compounds read low 0.849 | locus YLR357W, strain rsc2, active compounds read low 0.844
